An excerpt weighted towards active compounds, which were near 5.4% of everything screened.
RORgamma inh: blocks mouse ROR gamma transcriptional activity. P51450. Drosophila S2 Gal4-RORgamma UAS-luciferase reporter, 20 h. Potency, µM (highest dose often 53.6 µM), actives largely listed as inhibitors. 310,000 tested, 5.4% active. AID 2551; further: nearly all actives have a fitted effect of over 60% in size
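A Gal4/UAS one-hybrid system in insect cells: metallothionein-promoter Gal4–ROR gamma fusion plus Photinus luciferase reporter. Copper sulfate 700 uM final, 20 hr ambient incubation, luminescent detection after 10 min with reagent.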
CtBP-E1A inh: inhibitors of CtBP/E1A interaction. AID 651724. AlphaScreen GST-E1A/His-CtBP binding, 1536-well; active compounds read low. activity change, % (test concentration not listed). 340,000 tested, 0.49% active; in the data active means activity change below about -65%; inconclusive means mostly about -30% to -63%
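Homogeneous bead-based format: GST-tagged E1A captured on glutathione donor beads, His-tagged CtBP on nickel acceptor beads; compounds precede bead addition by 2 h at 37 °C.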
Six1-Eya2 inh: blocks human Six1 binding to Eya2; Q15475+O00167; AlphaScreen GST-Six1/His-Eya2 binding, biochemical; active compounds read low; activity change, % (no concentration beside the values); 360,000 tested, 0.56% active; AID 651725; in the data active means activity change below about -65%; inconclusive means mostly about -30% to -63%
Target sequence (O00167 whole entry, looked up): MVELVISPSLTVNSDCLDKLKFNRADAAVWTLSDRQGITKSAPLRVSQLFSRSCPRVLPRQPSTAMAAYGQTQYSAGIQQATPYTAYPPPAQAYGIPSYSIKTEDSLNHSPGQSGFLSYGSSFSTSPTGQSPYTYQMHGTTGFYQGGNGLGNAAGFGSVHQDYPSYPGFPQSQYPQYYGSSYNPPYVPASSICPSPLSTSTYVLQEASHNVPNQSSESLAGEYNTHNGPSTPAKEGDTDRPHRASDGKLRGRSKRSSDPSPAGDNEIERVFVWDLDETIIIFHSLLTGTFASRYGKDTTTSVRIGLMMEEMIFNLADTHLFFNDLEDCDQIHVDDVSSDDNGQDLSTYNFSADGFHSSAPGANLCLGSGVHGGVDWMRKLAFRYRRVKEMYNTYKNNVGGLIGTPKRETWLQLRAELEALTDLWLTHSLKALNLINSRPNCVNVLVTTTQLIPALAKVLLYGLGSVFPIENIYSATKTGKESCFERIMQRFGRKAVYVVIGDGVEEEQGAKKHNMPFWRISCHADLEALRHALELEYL
Target sequence (Q15475 whole entry, looked up): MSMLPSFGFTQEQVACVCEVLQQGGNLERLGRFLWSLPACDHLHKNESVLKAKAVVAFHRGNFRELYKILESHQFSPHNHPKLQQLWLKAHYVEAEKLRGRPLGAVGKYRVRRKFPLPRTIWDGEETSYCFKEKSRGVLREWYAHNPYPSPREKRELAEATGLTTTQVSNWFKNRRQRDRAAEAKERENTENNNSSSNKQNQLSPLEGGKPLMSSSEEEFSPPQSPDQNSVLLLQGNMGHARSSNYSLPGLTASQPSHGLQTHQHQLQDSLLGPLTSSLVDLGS
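AlphaScreen with GST-Six1 and His-Eya2 (5X mix: 250 nM and 500 nM), glutathione donor and nickel acceptor beads; buffer 50 mM Tris pH 8.0, 300 mM NaCl, 1 mM TCEP; 1 h at 37 C in the dark.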
VP16 counter: Gal4-VP16 reporter inhibition counter-screen | AID 2546 | 310,000 tested, 3.5% active | Drosophila S2 Gal4-VP16 UAS-luciferase, luminescence, 20 h | Potency, µM (doses to about 53.6 µM), hits mostly inhibitors;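 further: Gal4-VP16 expression switched on by copper sulfate through the metallothionein promoter; nearly all actives have a fitted effect of over 50% in size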
p53 reactivation: restores transcriptional activity of mutant p53 | H1299 p53-A138V BP100-luciferase reporter, luminescence, 24 h | Potency, µM (top dose mostly 92.2 µM), usual class: activators | 320,000 tested, 0.063% active; further: nearly all actives have a fitted effect of over 45% in size
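p53-null H1299 cells stably carrying temperature-sensitive p53-A138V and a BP100-luciferase reporter were pinned with compounds (4-point, 1:5 series) and held 24 hrs at 37 deg C. Luminescence was read 10 min after detection reagent.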
Hits are given with their value; n = inactive; u = inconclusive; x = no result given; [ ] = remark or other dose. Unless noted, the call rests on the fitted dose curve; in most records, active means well fitted curve in the direction sought with a large enough effect; inconclusive means small, poorly fitted or top-dose-only effect, or another doubt; inactive means no such curve, though single readings can be large; an effect the other way counts as inactive or inconclusive.

SMILES	RORgamma inh	CtBP-E1A inh	Six1-Eya2 inh	VP16 counter	p53 reactivation
Cc1ccc(NN2C(=O)C=C(c3ccc(Cl)cc3)C2=O)cc1	7.08µM	n	n	8.91µM	n
COc1ccc(Cl)cc1NC(=S)Nc1cccc(C)c1	11µM	n	n	u	n
Cc1n[nH]c(=S)n1/N=C/c1ccccc1OCc1ccc(Cl)cc1	4.47µM	n	n	u	n
CC1CC(C)(C)NC(=S)N1CCCC(=O)Nc1ccc(F)c(F)c1 (configuration not stated)	u	n	n	u	n
Cc1ccc(N(C)C(=O)c2ccc(CNc3c(N4CCC(C)CC4)c(=O)c3=O)cc2)cc1	n	n	n	n	n
O=C(Cc1ccccc1)Nc1cccc([N+](=O)[O-])c1	n	n	n	n	n
Cc1ccc(/C=N/NC(=O)c2ccco2)s1	u	n	n	n	u
CC(C(=O)NCc1ccco1)n1ccc2cc(S(=O)(=O)N3CCCCC3)ccc21 (configuration not stated)	n	n	n	n	n
O=C(Nc1ccccc1)c1nnsc1S(=O)c1ccc(Cl)cc1 (configuration not stated)	16µM	n	n	4.5µM	n
Cc1cnc(C(=O)Nc2nc(-c3ccccc3)cs2)cn1	4.5µM	n	n	4.5µM	n
Clc1nc(CN2CCCCC2)nc2sc3c(c12)CCC3	n	n	n	u	u
O=C(c1nnsc1S(=O)c1ccc(Cl)cc1)N1CCOCC1 (configuration not stated)	1.1µM	n	n	3.5µM	n
Cc1ccc(NC(=O)CN2C(=S)NC(C)(C)CC2C)cc1Cl (configuration not stated)	14µM	n	n	u	n
CCNC(=S)N/N=C/c1cc(Br)cc(Br)c1OC	1.12µM	n	n	2.51µM	n
CCNC(=O)C1CCCN(C(=O)c2ccccc2)CC1 (configuration not stated)	x	n	n	x	x
CCOC(=O)c1c(S(=O)(=O)NCC(=O)Nc2cccc(C)n2)c(C)n(C)c1C	n	n	n	n	n
C1CCCCCC(NCCN2CCNCC2)CCCCC1	n	n	n	n	n
C[C@H]1OC(OC2C(O)[C@@H](O)C(OC3C(O)[C@@H](O)C(O)O[C@@H]3CO)O[C@@H]2CO)[C@H](O)C(O)C1N[C@H]1C=C(CO)[C@@H](O)[C@H](O)C1O (some centres not stated)	n	x	x	n	x
CCN(CC)c1ccc(C(=O)O)cc1	n	x	n	n	n
Cc1nn2c(-c3cccc(NC(=O)c4ccco4)c3)nnc2c2ccccc12	n	-88	-69	n	n
Cc1ccc(OCCCC(=O)Nc2ccccc2C(F)(F)F)cc1	n	n	n	n	n
CO[C@]1(C)C[C@H]2O[C@]1(C)n1c3ccccc3c3c4c(c5c6ccccc6n2c5c31)C(=O)N(C)C4	n	x	x	n	x
COc1ccc(/C=N/N2C(=O)CSC2=S)cc1Br	x	x	n	x	n
Cn1c(-c2sc3cc(C(F)(F)F)cnc3c2-c2cccs2)n[nH]c1=S	2.8µM	n	n	n	n
CCOC(=O)C1=C(C)N(C)C(=S)NC1c1cc(OC)ccc1OC (configuration not stated)	14µM	x	n	u	n
SMILES	RORgamma inh	CtBP-E1A inh	Six1-Eya2 inh	VP16 counter	p53 reactivation
CC[C@H](C)[C@H](NC(=O)[C@H](C)NC(=O)[C@H](CC(=O)O)NC(=O)[C@H](CO)NC(=O)[C@@H](N)Cc1cnc[nH]1)C(=O)N[C@@H](Cc1ccccc1)C(=O)N[C@H](C(=O)N[C@@H](CCC(N)=O)C(=O)N[C@@H](CCC(N)=O)C(=O)N[C@@H](Cc1ccc(O)cc1)C(=O)N[C@@H](CO)C(=O)N[C@@H](CCCCN)C(=O)N[C@@H](CC(C)C)C(=O)N[C@@H](CC(C)C)C(=O)N[C@@H](C)C(=O)N[C@@H](CCCCN)C(=O)N[C@@H](CC(C)C)C(=O)N[C@@H](C)C(=O)N[C@@H](CC(C)C)C(=O)N[C@@H](CCC(N)=O)C(=O)N[C@@H](CCCCN)C(=O)N[C@@H](Cc1ccc(O)cc1)C(=O)N[C@@H](CC(C)C)C(=O)N[C@@H](C)C(=O)N[C@@H](CO)C(=O)N[C@H](C(=O)N[C@@H](CC(C)C)C(=O)NCC(=O)N[C@@H](CO)C(=O)N[C@@H](CCCNC(=N)N)C(=O)N[C@H](C(=O)N[C@@H](CO)C(=O)N1CCC[C@H]1C(=O)N1CCC[C@H]1C(=O)N1CCC[C@H]1C(N)=O)[C@@H](C)O)[C@@H](C)CC)[C@@H](C)O	n	x	x	n	x
CC(C)(C)c1ccc(O)c(N=Cc2cc(Br)ccc2O)c1	10µM	x	n	u	n
CCC1CSC(Nc2ccc(C(=O)/C=C/c3ccc(Oc4ccccc4)cc3)cc2)=N1 (configuration not stated)	16µM	n	n	u	n
FC(F)Sc1ccc(NC(=S)NCc2ccccc2)cc1	11.2µM	n	n	u	n
COCCNC(=S)NNc1ccc(Cl)c(C(=O)O)c1	n	n	n	n	n
COc1ccc(C(=O)N/N=C/c2cccc3cccnc23)cc1	0.56µM	-93	-90	2.2µM	n
Brc1ccc(-c2nc(-c3ccccn3)no2)o1	u	n	n	7.1µM	n
Cc1cccc(OCC(=O)NCc2ccccc2)c1	n	n	n	n	n
O=C(NC(=S)Nc1ccc(N2CCOCC2)cc1)c1ccco1	u	n	n	n	u
CC(=O)C(Cc1ccccc1)NC(=O)CN(C)Cc1ccccc1Cl (configuration not stated)	n	n	n	n	n
COC(=O)C/C=C\[C@@H](C)[C@@H](/C=N\OC[C@@H](O)[C@H]1O[C@H]2OC(C)(C)O[C@H]2[C@@H]1O)NS(=O)(=O)c1ccc(C)cc1	n[10 µM]	x	x	n[10 µM]	x

Compound activity (PubChem BioAssay)
